High-throughput results: PubChem BioAssay, National Center for Advancing Translational Sciences (NCATS)
L3MBTL1 block = qHTS Assay for the Inhibitors of L3MBTL1; AlphaScreen L3MBTL1–H3K9me1 peptide binding; Potency, µM (doses to about 57.1 µM), without a hit: top-dose activity, negative = inhibition, most hits filed as inhibitors; AID 485360, 2010; actives 0.66% (n = 230,000); Lethal(3)malignant brain tumor-like protein 1 (Homo sapiens), Q9Y468; note: % is set by controls: 0 for no effect and ±100 for the full control effect; nearly all actives have a fitted effect of over 60% in size
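AlphaScreen assay: L3MBTL1 (50 nM final) was preincubated 30 min at room temperature with biotinylated H3(1-15)K9me1 peptide (75 nM final), then 30 min with library compounds; streptavidin donor and nickel chelate acceptor beads (10 ug/mL final) added, 30 min dark.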
BAZ2B inh = qHTS Assay for Inhibitors of BAZ2B. Bromodomain adjacent to zinc finger domain protein 2B (Homo sapiens), Q9UIF8. AlphaScreen BAZ2B-H3K14Ac peptide displacement. Potency, µM (doses to about 114 µM), for inactives: at the top dose activity change, negative = inhibition, hits mostly inhibitors. actives 4.4% (n = 360,000). AID 504333, 2011; note: % is set by controls: 0 for no effect and ±100 for the full control effect; nearly all actives have a fitted effect of over 60% in size
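Compounds, titrated to a top concentration of 110 uM, were incubated 30 min at room temperature with preformed BAZ2B/acetyl-K14 H3 peptide complex (50 nM each). Proximity signal was measured by AlphaScreen after 20 min with beads.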
Sfp inh = qHTS Assay for Inhibitors of Bacillus subtilis Sfp phosphopantetheinyl transferase (PPTase). 4'-phosphopantetheinyl transferase ffp (Bacillus subtilis), Q9F4F7. Biochemical Sfp PPTase activity, qHTS. Potency, µM, inactives show largest response in the series, negative = inhibition, actives largely listed as inhibitors. actives 3.5% (n = 310,000). AID 1490, 2009;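 note: the enzyme is Sfp with the accession as filed and its product quenches rhodamine fluorescence; 0% = enzyme reaction without inhibitor and -100% = no enzyme wells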
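Sfp 15 nM + cpd, 15 min RT; start w/ rhodamine-CoA 5 uM, BHQ-2-YbbR 12.5 uM (final); 50 mM Hepes pH 7.6, 10 mM MgCl2, 0.01% NP-40, 0.01% BSA; read 525/598 nm at 0 and 30 min.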
JMJD2A Tudor = qHTS Assay for Inhibitors of JMJD2A-Tudor Domain. AlphaScreen JMJD2A-Tudor / H3K4me3 peptide binding. Potency, µM (highest dose often 114 µM), inactives show top-dose activity change, negative = inhibition, usual class: inhibitors. Lysine-specific demethylase 4A (Homo sapiens), O75164. AID 504339, 2011. actives 4.4% (n = 390,000); note: % is set by controls: 0 for no effect and ±100 for the full control effect; nearly all actives have a fitted effect of over 50% in size
Target sequence (O75164 whole entry, looked up, the tested form may be a part): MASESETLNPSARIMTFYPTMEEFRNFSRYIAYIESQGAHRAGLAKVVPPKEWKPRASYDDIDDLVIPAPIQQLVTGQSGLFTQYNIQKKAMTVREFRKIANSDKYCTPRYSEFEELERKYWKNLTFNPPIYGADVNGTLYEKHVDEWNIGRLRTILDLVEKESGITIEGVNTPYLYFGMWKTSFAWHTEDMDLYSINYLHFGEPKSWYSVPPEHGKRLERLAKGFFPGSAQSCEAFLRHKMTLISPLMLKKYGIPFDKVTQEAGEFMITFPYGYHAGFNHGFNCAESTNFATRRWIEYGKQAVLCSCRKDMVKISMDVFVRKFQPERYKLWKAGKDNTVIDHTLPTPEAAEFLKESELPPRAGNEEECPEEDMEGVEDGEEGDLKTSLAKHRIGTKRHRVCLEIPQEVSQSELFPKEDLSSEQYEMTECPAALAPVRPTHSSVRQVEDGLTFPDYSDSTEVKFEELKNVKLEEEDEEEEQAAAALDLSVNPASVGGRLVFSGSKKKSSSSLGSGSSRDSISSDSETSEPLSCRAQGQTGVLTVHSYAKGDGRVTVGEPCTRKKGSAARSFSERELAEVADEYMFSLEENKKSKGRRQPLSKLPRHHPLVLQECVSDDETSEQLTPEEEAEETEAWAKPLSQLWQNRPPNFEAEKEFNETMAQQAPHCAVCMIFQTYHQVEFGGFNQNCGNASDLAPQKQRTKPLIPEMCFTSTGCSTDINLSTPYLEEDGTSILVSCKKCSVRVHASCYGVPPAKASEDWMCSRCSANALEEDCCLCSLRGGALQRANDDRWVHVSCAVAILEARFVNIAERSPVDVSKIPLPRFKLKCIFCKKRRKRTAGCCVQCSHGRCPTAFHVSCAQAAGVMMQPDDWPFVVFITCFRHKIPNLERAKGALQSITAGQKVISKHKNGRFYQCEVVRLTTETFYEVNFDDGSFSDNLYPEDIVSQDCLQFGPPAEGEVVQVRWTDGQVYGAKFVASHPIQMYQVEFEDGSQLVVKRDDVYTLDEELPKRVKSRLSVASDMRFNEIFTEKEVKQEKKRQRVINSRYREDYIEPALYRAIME
G9a inh = qHTS Assay for Inhibitors of Histone Lysine Methyltransferase G9a; G9a H3K9 monomethylation, AlphaScreen, 2 h; Potency, µM (titrated, usually from 102 µM), for inactives: top-dose activity, negative = inhibition, most hits filed as inhibitors; actives 8.8% (n = 350,000); AID 504332, 2011; note: % is set by controls: 0 for no effect and ±100 for the full control effect; nearly all actives have a fitted effect of over 75% in size
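Compounds were preincubated with 20 nM G9a for 15 min, after which biotinylated H3K9 peptide (500 nM) and SAM (20 uM) started a 2 h room-temperature reaction. Monomethylated product was quantified by antibody-based AlphaScreen chemiluminescence.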
HP1b chromo inh = HTS for Inhibitors of HP1-beta Chromodomain Interactions with Methylated Histone Tails; AlphaScreen HP1-beta / biotin-H3K9me3 peptide binding; actives 0.56% (n = 390,000); Potency, µM (series often up to 114 µM), without a hit: at the top dose activity change, negative = inhibition, actives largely listed as inhibitors; AID 540317, 2011; Chromobox protein homolog 1 (Homo sapiens), P83916; note: nearly all actives have a fitted effect of over 70% in size
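AlphaScreen: HP1-beta (50 nM) preformed 30 min with biotin-H3(1-18)K9me3 peptide (50 nM) in PBS pH 7.4, 0.01% Tween-20. Compound added for 30 min at RT, then streptavidin donor/nickel chelate acceptor beads (10 ug/mL) for 30 min.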
Active calls of the source: *; ? = inconclusive; . = no result given; ! = a repeat was not active; [ ] = remark or other dose. Hits are enriched below; roughly 12% of the tested compounds scored in any of these assays. Calls come from the whole dose curve; as a rule, active = well fitted curve in the direction sought with a large enough effect; inconclusive = small, poorly fitted or top-dose-only effect, or another doubt; inactive = no such curve, though single readings can be large; an effect the other way counts as inactive or inconclusive. Potency is the fitted concentration of half-maximal effect.

SMILES | L3MBTL1 block | BAZ2B inh | Sfp inh | JMJD2A Tudor | G9a inh | HP1b chromo inh
CC(=O)c1c(C)[nH]c(C(=O)OCC(=O)C(C)(C)C)c1C | 2% | ? | -3% | -26% | -13%[2.33 µM] | 16%
Cc1cc(=O)[nH]c(SCCOc2ccc(OC(C)C)cc2)n1 | ? | -32% | 13% | ? | 14µM* | 4%
CCN1CC2=C(OC(N)=C(C#N)C2c2ccccc2)/C(=C\c2ccccc2)C1 (stereo not given) | -6% | ? | -14% | -33% | -13%[59 µM] | -23%
COc1ccc(CC(=O)N/N=C(\C)CC(=O)Nc2ccc(N(C)C)cc2)cc1 | . | -26% | 6% | -36% | -24%[59 µM] | 11%
CCCN1CCC(=O)N(C(CSc2ccc(C)cc2)CC(C)C)CC1 (stereo not given) | . | . | 1% | -17% | . | 20%
COc1ccc(CCNC(=O)c2cc3c(s2)-c2c(C)cccc2OC3)c(OC)c1 | . | 31% | . | 29% | 51%[59 µM] | 66%
CC/C(=N/Nc1ccc(Cl)cc1)c1cnnc(SC)n1 | -1% | -33% | 10% | ? | 5.6µM* | 43%
COc1ccc(/C([O-])=C(/C(=S)Nc2ccc(C)c(C)c2)n2c[n+](C)c3ccccc32)cc1OC | -7% | -36% | 45µM* | -26% | 45µM* | -2%
CCN1CCCC(OC(=O)c2cc(-c3ccc(C)cc3)nc3ccccc23)C1 (stereo not given) | -12% | . | 4% | 18µM* | ? | 13%
Cc1nn(Cc2ccc(C(=O)N3c4ccc(F)cc4CCC3C)o2)c(C)c1Br (stereo not given) | . | -26% | -21% | -26% | 50µM* | 25%
Cc1cccnc1Nc1nc(-c2ccc(O)c(O)c2)cs1 | . | 40µM* | 50µM* | 45µM* | 11µM* | ?
COc1ccnc(CS(=O)c2nc3cc(C(O)(F)F)ccc3[nH]2)c1OC (stereo not given) | . | -1% | -6% | 79µM* | 20µM* | 22%
Cc1ccc(C(=O)Nc2cccc(S(=O)(=O)N3CCOCC3)c2)cc1[N+](=O)[O-] | -9% | -23% | -4% | -34% | 2% | 1%
O=C(CSc1ccccc1C(=O)NCc1ccccc1)NC12CC3CC(CC(C3)C1)C2 | 0% | -8% | 9% | -16% | 10µM* | 26%
O=C(c1ccc([N+](=O)[O-])cc1)n1nc(-c2ccccc2)nc1NCc1ccccc1 | -3% | -26% | -2% | ? | . | ?
CC(NC(=O)c1ccc(S(=O)(=O)N(C)C)cc1)c1ccccc1 (stereo not given) | -7%[11.4 µM] | -5% | 16% | 79µM* | 4%[12.7 µM] | -15%
Cc1cccc(N2CCN(C(=O)C3CC(=O)N(C4CCCC4)C3)CC2)c1C (stereo not given) | . | -12% | 4% | -19% | -17%[12.7 µM] | -6%
O=c1c(O)c(-c2cccs2)oc2ccc(Cl)cc12 | . | 76% | 0% | 41% | 98%[59 µM] | 76%
CC(C)(C)C1CCc2onc(C(=O)Nc3sc4c(c3C(N)=O)CCCC4)c2C1 (stereo not given) | . | 0% | . | -25% | 3.2µM* | ?
CCOc1cc(C(=O)Nc2ccc3c(c2)OCO3)ccc1OC(F)F | 0% | 1% | 9% | 0% | -26%[59 µM] | 14%
COCC(=O)Nc1nnc(SCC(=O)N2CCCCC2)s1 | . | 1% | 16% | 1% | ? | 30%
CCN(CC(=O)Nc1ccc(NC(C)=O)cc1)C(=O)/C=C/c1ccc([N+](=O)[O-])cc1 | -4% | -4% | . | -17% | 13%[0.501 µM] | 26%
Cc1cc(F)ccc1NC(=O)c1c(C)oc2c1C1=NCCN1C=N2 | . | -1% | . | -17% | 23%[59 µM] | 12%
C/C=C/C(=O)Nc1cccc(C2=NOC3(C2)C[C@@H](C(N)=O)N(C(=O)c2cc([N+](=O)[O-])cc([N+](=O)[O-])c2)C3)c1 (stereo not given in full) | . | -11% | ? | -31% | -7%[12.7 µM] | 22%
CC(C)(C)NC(=O)C(=O)NNC(=O)c1cccc(F)c1 | . | ? | ? | 10µM* | 9% | 2%
SMILES | L3MBTL1 block | BAZ2B inh | Sfp inh | JMJD2A Tudor | G9a inh | HP1b chromo inh
O=C(Oc1ccc2ccccc2c1Cl)N1CCCCCC1 | 32% | 61% | 1% | 29% | 82%[59 µM] | 89%
CCn1cc(C(=O)N(C)Cc2ccccc2)c(=O)c2cc(S(=O)(=O)N3CCCCC3)ccc21 | . | . | . | -21% | -12%[59 µM] | 32%
OCCC1CCCCN1CC(O)COCc1ccc(Cl)cc1 (stereo not given) | . | ? | -14% | 22µM* | ? | ?
N#CCCN1CCN(C(=S)c2ccc(-c3ccc(Cl)cc3)o2)CC1 | . | 40µM* | 20µM* | 45µM* | ? | ?
C=C(C)CN(CC)c1nc(N)c2c(N)nc3c(c2c1C#N)CC(=O)N3C12CC3CC(CC(C3)C1)C2 | . | -29% | -12% | -22%[57.1 µM] | 13% | -25%
N#C/C(=C\c1ccc(C#N)cc1)C(=O)c1ccccc1 | 1% | -26% | 50µM* | -12% | -48%[2.33 µM] | 23%
CCOC(=O)CNC(=O)c1cc(C)oc1C | . | -3% | 5% | . | ? | .
O=C(Nc1ccc(Oc2ccc(Br)cc2)cc1)C1=CC=CN2CCS(=O)(=O)N=C12 | -1% | -16% | . | -17% | -4%[59 µM] | 31%
COc1ccc(/C=N/Nc2ccc(C(=O)O)cc2)cc1Br | . | ? | -1% | -26% | 35µM* | 12%
O=[N+]([O-])c1ccccc1OCCOCCOc1cccc2cccnc12 | -7% | 32µM* | ? | 20µM* | 2µM* | ?
O=C(NCc1ccccc1)c1ccc2c(=O)n(CCCN3CCCC3=O)c(=S)[nH]c2c1 | . | -11% | 1% | -17% | 45µM* | 32%
Cc1ccc(C)c(NC(=O)C(Sc2nnc(-c3cccs3)o2)c2ccccc2)c1 (stereo not given) | 13% | 2% | 21% | -22% | 79µM* | ?
OCCCn1c(-c2ccccc2)n[nH]c1=S | -18% | -3% | -5% | 28µM* | 7.9µM* | 24%
C/C(=C\c1ccco1)C1C(C#N)=C(N)Oc2n[nH]c(-c3ccccc3)c21 (stereo not given) | -9% | ? | 79µM* | ? | ? | -28%
O=S(=O)(/N=S1\CC=CCN1S(=O)(=O)c1ccccc1)c1ccccc1 (stereo not given) | . | . | . | -29% | . | ?
CCOC(=O)c1c(C)[nH]c(C)c1C(=O)COC(=O)c1ccc(Cl)c(S(=O)(=O)NCc2ccccc2)c1 | . | ? | 1% | 56µM* | ? | -36%
Cc1cccc(N2C(=O)C=CC2=O)c1 | . | . | . | 20µM* | . | ?
O=C(CSc1nc(-c2ccc(F)cc2)nc2c1Cc1ccccc1O2)Nc1cccc(C(=O)O)c1 | ? | 7.9µM* | -21% | 10µM* | 7.9µM* | ?
COC(=O)NC(c1cccc(F)c1)[C@]1(C(C)=O)CCCC1=O (stereo not given in full) | . | . | 8% | . | . | .
CCCCCCCCCCCCC/C=C/[C@@H](O)[C@@H](N)CO | 24% | 4% | 79µM*! | -20% | 8%[59 µM] | 8%
CCCc1nc2c(s1)CCc1onc(-c3ccc(Cl)cc3)c1-2 | 14% | 24% | . | 17% | -5%[2.33 µM] | 67%
